Compound activity as filed in PubChem BioAssay.
RGS16-Gao HTS – regulators of human RGS16-Galphao interaction; binding response (% of control), % at 10 µM; O15492+P09471; 220,000 tested, 0.38% active; bead-based flow cytometry RGS16-Galphao binding, fluorescence; actives lie on both sides; AID 1441;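 note: Galphao activated by GDP with aluminum fluoride before binding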
RGS7-Gao – regulators of human RGS7-Galphao interaction; 220,000 tested, 0.35% active; Multiplexed bead flow cytometry, RGS7-Galphao binding; actives lie on both sides; AID 1439; binding response (% of control), % at 10 µM; in the data active = binding response below about 49% or above about 150%; inconclusive = no clear call, values can overlap the other calls; inactive = in between;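 note: fluorescent Galphao held in activated GDP-AlF4 state binding bead-coupled RGS7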
Target sequence (P09471 whole entry, looked up): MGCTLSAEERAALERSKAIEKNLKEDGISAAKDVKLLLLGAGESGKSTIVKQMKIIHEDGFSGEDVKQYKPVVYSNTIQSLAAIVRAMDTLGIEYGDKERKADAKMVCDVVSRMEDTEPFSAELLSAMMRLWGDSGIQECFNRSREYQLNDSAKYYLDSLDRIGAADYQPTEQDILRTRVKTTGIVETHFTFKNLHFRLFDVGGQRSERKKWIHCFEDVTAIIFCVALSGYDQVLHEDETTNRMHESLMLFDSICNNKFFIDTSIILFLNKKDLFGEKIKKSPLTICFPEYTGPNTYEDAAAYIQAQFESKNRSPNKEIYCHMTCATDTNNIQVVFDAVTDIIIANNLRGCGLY
Avidin fluor – avidin bead compound fluorescence profile | Avidin beads, compound fluorescence 488/530 nm, flow cytometry; hits give high values | fluorescence (KMESF) at 10 µM | 220,000 tested, 0.38% active; in the data active = fluorescence above about 47
GSH fluor – GSH bead compound fluorescence profile. fluorescence (KMESF) at 10 µM. 190,000 tested, 0.25% active. GSH beads flow cytometry, compound fluorescence 488/530 nm; hits give high values. AID 1776; in the data active = fluorescence above about 89;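 note: glutathione beads carrying GST-tagged Bcl family fusion proteins plus one bare bead set; values are compound well signal with DMSO vehicle wells as background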
RGS8-Gao – modulates binding of RGS8 to human Galphao; P09471; multiplexed bead flow cytometry; actives lie on both sides; response (percent of control binding), % at 10 µM; 220,000 tested, 0.34% active; in the data active = response below about 60% or above about 140%; inactive = in between;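 note: Galphao activated as the GDP aluminium fluoride complex binding bead-coupled RGS8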
RGS4-Gao reg – human RGS4-Galphao interaction regulation; P09471; Multiplexed bead flow cytometry, RGS4-Galphao binding; actives lie on both sides; binding response (% of control), % at 10 µM; 220,000 tested, 0.33% active; AID 1415; in the data active = binding response below about 49% or above about 150%; inactive = in between;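 note: fluorescent Galphao activated with aluminum fluoride binding bead-coupled RGS4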
RGS4-Gao HTS – modulates binding between human RGS4 and Galphao; 1,600 tested, 99% active; RGS4–Galpha-o binding response, % at 10 µM; shares compounds with RGS16-Gao HTS; multiplexed bead flow cytometry, RGS–Galpha-o binding; AID 1504;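 note: fluorescently labeled Galpha-o bound to GDP with aluminium fluoride binding biotinylated RGS beads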
Biotin-avidin – counter-screen: compounds disrupting biotin binding to avidin beads; shares compounds with RGS16-Gao HTS; streptavidin beads, fluorescein-biotin binding, flow cytometry; inhibition, % at 10 µM; 1,700 tested, under 10 active; AID 1783;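 active = inhibition above 50%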;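 note: median green fluorescence of gated singlet beads compared with DMSO control wells; 0% = DMSO wells and 100% = complete loss of bead fluorescence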
RGS8-Gao single – RGS8-Galphao interaction regulation, single point confirmation; binding response (% of control), % at 10 µM; shares compounds with RGS16-Gao HTS; bead-based flow cytometry RGS8-Galphao binding, fluorescence; actives lie on both sides; 1,700 tested, 3% active; in the data active = binding response below about 72% or above about 130%; inactive = in between;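 note: Galphao activated as GDP AlF4 complex before binding bead RGS8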
RGS7-Gao single – confirmation of regulators of human RGS7-Galphao interaction; shares compounds with RGS16-Gao HTS; bead-based flow cytometry RGS7-Galphao binding; actives lie on both sides; response (percent of control binding), % at 10 µM; 1,700 tested, 7.8% active; AID 1837; in the data active = response below about 75% or above about 130%; inactive = in between;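 note: fluorescent Galphao activated with GDP and aluminum fluoride binding bead-coupled RGS7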
RGS16-Gao conf – RGS16-Galphao interaction regulation, single point confirmation; 1,700 tested, 4% active; bead-based flow cytometry, RGS16-Galphao binding; actives lie on both sides; response (% of control binding), % at 10 µM; shares compounds with RGS16-Gao HTS; in the data active = response below about 74% or above about 130%; inactive = in between;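 note: Galphao activated as the GDP aluminium fluoride complex binding bead-coupled RGS16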
RGS4-Gao single – confirmation of regulators of human RGS4-Galphao interaction; AID 1840; binding response (% of control), % at 10 µM; shares compounds with RGS16-Gao HTS; 1,700 tested, 4% active; RGS4-Galphao binding, multiplexed bead flow cytometry; actives lie on both sides; in the data active = binding response below about 74% or above about 130%; inactive = in between
RGS19-Gao conf – confirmation of regulators of human RGS19-Galphao interaction; shares compounds with RGS16-Gao HTS; bead-based flow cytometry RGS19-Galphao binding; actives lie on both sides; response (percent of control binding), % at 10 µM; 1,700 tested, 5% active; AID 1841; in the data active = response below about 50% or above about 160%; inactive = in between;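 note: 100% = no compound control and 0% = blank background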
Target sequence (P09471 whole entry, looked up): as above
Target sequence (P49795 whole entry, looked up): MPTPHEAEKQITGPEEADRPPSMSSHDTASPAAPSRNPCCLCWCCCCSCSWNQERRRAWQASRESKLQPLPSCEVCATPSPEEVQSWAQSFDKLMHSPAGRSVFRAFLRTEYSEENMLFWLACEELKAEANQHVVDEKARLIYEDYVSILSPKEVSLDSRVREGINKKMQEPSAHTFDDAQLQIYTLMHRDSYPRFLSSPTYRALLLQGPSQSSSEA
Numbers without * were called inactive; [ ] = dose if it differs, or a comment. This is a sample that favours compounds with a hit; in the whole collection about 1.2% have one here. Unless noted, the rule behind the calls is not given here.

How did COc1ccccc1NC(=O)C1=C(C)NC(=O)NC1c1ccccc1F (stereo not given) do in these assays?
RGS16-Gao HTS: 102; RGS7-Gao: 104; Avidin fluor: 13; GSH fluor: 21; RGS8-Gao: 98; RGS4-Gao reg: 99

What do the screens show for `CCOc1cccc2cc(C(C)=O)oc12`?
RGS16-Gao HTS: 5.6*; RGS7-Gao: 10*; GSH fluor: 14; RGS8-Gao: 11*; RGS4-Gao reg: 11*; Biotin-avidin: 1; RGS8-Gao single: 101; RGS7-Gao single: 102; RGS16-Gao conf: 102; RGS4-Gao single: 101; RGS19-Gao conf: 113

How did O=[N+]([O-])c1cc(C(F)(F)F)ccc1N1CCN(S(=O)(=O)c2ccc3c(c2)CCCC3)CC1 do in these assays?
RGS16-Gao HTS: 110; RGS7-Gao: 102; Avidin fluor: 14; GSH fluor: 11; RGS8-Gao: 103; RGS4-Gao reg: 101

How did O=C(NCc1ccccc1Cl)c1ccc(-c2ccccc2)cc1 do in these assays?
RGS16-Gao HTS: 98; RGS7-Gao: 102; Avidin fluor: 6; GSH fluor: 9; RGS8-Gao: 103; RGS4-Gao reg: 101

How did Cc1nc(C(F)(F)F)ccc1C(=O)N1CCCCC1 do in these assays?
RGS16-Gao HTS: 5.8*; RGS7-Gao: inconclusive; Avidin fluor: -1; RGS8-Gao: 31*; RGS4-Gao reg: 3.0*; Biotin-avidin: 0; RGS8-Gao single: 102; RGS7-Gao single: 98; RGS16-Gao conf: 103; RGS4-Gao single: 102; RGS19-Gao conf: 96

How did Cc1nnc(N(Cc2ccco2)C(=O)c2cccc(C#N)c2)s1 do in these assays?
RGS16-Gao HTS: 104; RGS7-Gao: 100; Avidin fluor: 21; GSH fluor: 32; RGS8-Gao: 103; RGS4-Gao reg: 101

What do the screens show for `CCOC(=O)C1C(c2ccc(O)c(O)c2)NC(=S)NC1(O)C(F)(F)F` (stereo not given)?
RGS16-Gao HTS: 68; RGS7-Gao: 34*; Avidin fluor: 6; GSH fluor: 6; RGS8-Gao: 76; RGS4-Gao reg: 18*; Biotin-avidin: 0; RGS8-Gao single: 98; RGS7-Gao single: 98; RGS16-Gao conf: 97; RGS4-Gao single: 97; RGS19-Gao conf: 102

How did CCC(C)Oc1ccccc1C1CC(=O)NC2=C1C(=O)CCC2 (stereo not given) do in these assays?
RGS16-Gao HTS: 98; RGS7-Gao: 99; Avidin fluor: 39; GSH fluor: 21; RGS8-Gao: 100; RGS4-Gao reg: 98

Results for CCOC(=O)c1ccc(N2C(=O)CC(N3CCN(C/C=C/c4ccccc4)CC3)C2=O)cc1 (stereo not given) ?
RGS16-Gao HTS: inactive; RGS7-Gao: 122; Avidin fluor: 7; GSH fluor: 66; RGS8-Gao: 153*[activator]; RGS4-Gao reg: 134; RGS4-Gao HTS: 134*; Biotin-avidin: 0; RGS8-Gao single: 109; RGS7-Gao single: 108; RGS16-Gao conf: 112; RGS4-Gao single: 105; RGS19-Gao conf: 115

How did CNC(=S)NNC(=O)c1c(C)nc2cc(C)ccn12 do in these assays?
RGS16-Gao HTS: 96; RGS7-Gao: inconclusive; Avidin fluor: 8; RGS8-Gao: 97; RGS4-Gao reg: 98

What do the screens show for `CCN(CC)C(=O)[C@]1(c2ccccc2)C[C@@H]1CN`?
RGS16-Gao HTS: 103; RGS7-Gao: 105; Avidin fluor: 6; GSH fluor: 64; RGS8-Gao: 98; RGS4-Gao reg: 104

Results for CC(C)COc1ccc2[nH]c3c(c2c1)CCCC3=O ?
RGS16-Gao HTS: 336*[activator]; RGS7-Gao: 103; Avidin fluor: 12; GSH fluor: 9; RGS8-Gao: 121; RGS4-Gao reg: 118; RGS4-Gao HTS: 118*; Biotin-avidin: 0; RGS8-Gao single: 105; RGS7-Gao single: 105; RGS16-Gao conf: 103; RGS4-Gao single: 101; RGS19-Gao conf: 97

Results for Cc1[nH]c2ccccc2c1/C=N/Nc1ccc([N+](=O)[O-])cc1S(=O)(=O)Nc1ccc(Cl)cc1 ?
RGS16-Gao HTS: 126; RGS7-Gao: 128; Avidin fluor: 24; GSH fluor: 16; RGS8-Gao: 103; RGS4-Gao reg: 131

How did O=C(CCC(=O)Nc1ccc(Cl)cc1Cl)NNC(=O)Nc1ccccc1 do in these assays?
RGS16-Gao HTS: 99; RGS7-Gao: inconclusive; Avidin fluor: 9; GSH fluor: 19; RGS8-Gao: 99; RGS4-Gao reg: 101

Results for C=CCN1C(=O)S/C(=C\c2ccc3c(c2)n(C)c(=O)n3C)C1=O ?
RGS16-Gao HTS: 52; RGS7-Gao: 97; Avidin fluor: 1; GSH fluor: 10; RGS8-Gao: 87; RGS4-Gao reg: 97

What do the screens show for `O=C(c1cc2c(s1)CCCC2)N1CCN(S(=O)(=O)c2ccccc2C(F)(F)F)CC1`?
RGS16-Gao HTS: 135; RGS7-Gao: 103; Avidin fluor: 11; GSH fluor: 8; RGS8-Gao: 112; RGS4-Gao reg: 104

Results for CCOC(=O)COc1nc(-c2ccc(Cl)cc2)cc(-c2ccco2)c1C#N ?
RGS16-Gao HTS: 155; RGS7-Gao: inconclusive; Avidin fluor: 82*; RGS8-Gao: 110; RGS4-Gao reg: 177*[activator]; Biotin-avidin: 0; RGS8-Gao single: 100; RGS7-Gao single: 98; RGS16-Gao conf: 100; RGS4-Gao single: 100; RGS19-Gao conf: 93
